Values without a mark were called inactive. For some of these results: Entries with a potency or affinity are not part of this list. The source made the active and inactive calls.
Assays:
[1] = Ebola virus entry assay, green fluorescence channel
[2] = Ebola virus entry assay, blue channel fluorescence
For efficacy in this document: 0% is about no effect.

SMILES	efficacy [1] [%]	outcome [2]	AC50 [2]
CN(Cc1cnc2nc(N)nc(N)c2n1)c1ccc(C(=O)N[C@@H](CCC(=O)O)C(=O)O)cc1	38.5	inactive	–
COc1cc2nc(N3CCN(C(=O)C4CCCO4)CC3)nc(N)c2cc1OC (stereo not drawn)	13	inactive	–
CCC(=O)C(CC(C)N(C)C)(c1ccccc1)c1ccccc1 (stereo not drawn)	118	inactive	–
CN1CCC[C@@H]1Cc1c[nH]c2ccc(CCS(=O)(=O)c3ccccc3)cc12	20.7	inactive	–
C=C[C@H]1CN2CC[C@H]1C[C@@H]2[C@@H](O)c1ccnc2ccc(OC)cc12	36.3	inactive	–
CNCC[C@H](Oc1cccc2ccccc12)c1cccs1	-133	–	11.2 µM (active)
Cc1cn([C@H]2C=C[C@@H](CO)O2)c(=O)[nH]c1=O	10.9	inactive	–
COc1ccc2nc(S(=O)Cc3ncc(C)c(OC)c3C)[nH]c2c1 (stereo not drawn)	22.2	inactive	–
O=C1CCc2cc(OCCCCc3nnnn3C3CCCCC3)ccc2N1	80.2	inactive	–
CN(C)CCCN1c2ccccc2CCc2ccc(Cl)cc21	-191	–	7.94 µM (active)
COC(c1ccccc1)(c1ccccc1)[C@H](Oc1nc(C)cc(C)n1)C(=O)O	-17.9	inactive	–
O=C(O)P(=O)(O)O	-12.5	inactive	–
CCCCS(=O)(=O)N[C@@H](Cc1ccc(OCCCCC2CCNCC2)cc1)C(=O)O	9.81	inactive	–
CN(C)c1cc(NC(=O)CNC(C)(C)C)c(O)c2c1C[C@@H]1C[C@H]3[C@H](N(C)C)C(=O)C(C(N)=O)=C(O)[C@@]3(O)C(=O)C1=C2O	47.7	inactive	–
